According to PubChem BioAssay AID1159580 (chemical genetic matrix, 2015):
In all, about 5,500 compounds went through this assay and about 2,000 (36%) were called active. Inconclusive results (about 18%) are left out. Rule as the data show it: active = normalized growth mostly below about 0.91 (no sharp cut-off); inconclusive = no clear call, values can overlap the other calls; inactive = mostly above about 0.92. The list shows a part of the results.

Assay: chemical genetic growth profiling, strain panel (AID 1159580);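 also: tested at 20 µM; growth read once vehicle control cultures reached saturation at 30 °C; 1 = growth at the plate median or of vehicle wells; lower values mean less growth of the strain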
Conditions: S. cerevisiae deletion strains, growth OD
[1] = locus YHR030C, strain SLT2, stronger effect = lower value
[2] = locus YHR079C, strain IRE1, stronger effect = lower value
[3] = locus YJL095W, strain BCK1, stronger effect = lower value
[4] = locus YJR066W, strain TOR1, stronger effect = lower value
[5] = locus YLR113W, strain HOG1, stronger effect = lower value
[6] = locus YNL183C, strain NPR1, stronger effect = lower value
[7] = locus YOR231W, strain MKK1, stronger effect = lower value
[8] = locus YPL256C, strain CLN2, stronger effect = lower value

Measured: normalized growth

Cn1ncc(-c2nc(-c3ccc(Cl)cc3)cs2)c1N
active: [1] 0.687 | locus YLR403W, strain SFP1, stronger effect = lower value 0.651 | [8] 0.859
inactive: locus YAR019C, strain CDC15, stronger effect = lower value 0.933 | locus YBL105C, strain PKC1, stronger effect = lower value 0.931 | locus YBR135W, strain CKS1, stronger effect = lower value 0.935 | locus YBR136W, strain MEC1, stronger effect = lower value 0.933 | locus YBR160W, strain CDC28, stronger effect = lower value 0.939 | locus YDL017W, strain CDC7, stronger effect = lower value 0.935 | locus YDL028C, strain MPS1, stronger effect = lower value 0.94 | locus YDL101C, strain DUN1, stronger effect = lower value 0.961 | locus YDL108W, strain KIN28, stronger effect = lower value 0.936 | locus YDL132W, strain cdc53, stronger effect = lower value 0.931 | locus YDL214C, strain PRR2, stronger effect = lower value 0.904 | locus YDR052C, strain DBF4, stronger effect = lower value 0.935 | locus YDR054C, strain cdc34, stronger effect = lower value 0.91 | locus YDR226W, strain ADK1, stronger effect = lower value 0.925 | locus YDR477W, strain SNF1, stronger effect = lower value 0.785 | locus YER123W, strain YCK3, stronger effect = lower value 0.921 | locus YER133W, strain GLC7, stronger effect = lower value 0.75 | locus YFL009W, strain cdc4, stronger effect = lower value 0.935 | locus YFL029C, strain CAK1, stronger effect = lower value 0.942 | locus YFR003C, strain YPI1, stronger effect = lower value 0.943 | locus YFR019W, strain FAB1, stronger effect = lower value 0.95 | locus YFR028C, strain CDC14, stronger effect = lower value 0.922 | locus YGR040W, strain KSS1, stronger effect = lower value 0.785 | locus YGR052W, strain FMP48, stronger effect = lower value 0.854 | locus YGR092W, strain DBF2, stronger effect = lower value 0.781 | [2] 0.822 | locus YHR082C, strain KSP1, stronger effect = lower value 0.897 | locus YHR205W, strain SCH9, stronger effect = lower value 0.798 | locus YIL147C, strain SLN1, stronger effect = lower value 0.936 | [3] 0.729 | locus YJL128C, strain PBS2, stronger effect = lower value 0.987 | locus YJL157C, strain FAR1, stronger effect = lower value 0.879 | locus YJR016C, strain ILV3, stronger effect = lower value 0.934 | locus YJR066W, strain TOR1 (second series), stronger effect = lower value 0.8 | [4] 0.78 | locus YKL048C, strain ELM1, stronger effect = lower value 0.95 | locus YKL067W, strain YNK1, stronger effect = lower value 0.932 | locus YKL101W, strain HSL1, stronger effect = lower value 0.947 | locus YKL193C, strain SDS22, stronger effect = lower value 0.924 | locus YKL203C, strain TOR2, stronger effect = lower value 0.817 | [5] 0.906 | locus YLR133W, strain CKI1, stronger effect = lower value 0.886 | locus YML070W, strain DAK1, stronger effect = lower value 0.91 | locus YMR001C, strain CDC5, stronger effect = lower value 0.914 | locus YMR205C, strain PFK2 (second series), stronger effect = lower value 0.917 | locus YMR277W, strain FCP1, stronger effect = lower value 0.914 | locus YNL006W, strain LST8, stronger effect = lower value 0.95 | locus YNL020C, strain ARK1, stronger effect = lower value 0.897 | locus YNL161W, strain CBK1, stronger effect = lower value 0.93 | [6] 0.892 | locus YNL207W, strain RIO2, stronger effect = lower value 0.916 | locus YNL222W, strain SSU72, stronger effect = lower value 0.934 | locus YNL307C, strain MCK1 (second series), stronger effect = lower value 0.899 | locus YOL078W, strain AVO1, stronger effect = lower value 0.934 | locus YOL136C, strain PFK27, stronger effect = lower value 0.939 | locus YOR061W, strain CKA2, stronger effect = lower value 0.874 | locus YOR119C, strain RIO1, stronger effect = lower value 0.803 | [7] 0.96 | locus YOR329C, strain SCD5, stronger effect = lower value 0.944 | locus YPL031C, strain PHO85, stronger effect = lower value 0.74 | locus YPL153C, strain RAD53, stronger effect = lower value 0.776 | locus YPL204W, strain HRR25, stronger effect = lower value 0.774 | locus YPL209C, strain IPL1, stronger effect = lower value 0.938 | locus YPR025C, strain CCL1, stronger effect = lower value 0.944 | locus YPR106W, strain ISR1, stronger effect = lower value 0.955 | locus YPR111W, strain DBF20, stronger effect = lower value 0.959 | strain NNK1, stronger effect = lower value 0.966 | strain TSCII, stronger effect = lower value 0.933

O[C@@H]1[C@H](O)CO[C@H]1O
inactive: [1] 0.995 | [2] 0.997 | [3] 1.01 | [4] 0.945 | [5] 1 | [6] 0.965 | [7] 0.992 | [8] 0.988
